Assay results taken from PubChem BioAssay (NCATS).
Inconclusive results are not listed. Calls of active or inactive are those of the source. The call rests on the fitted dose curve; in most records, active means well fitted cell-killing curve with a large enough effect; inconclusive means small, poorly fitted or top-dose-only effect, or effect the other way; inactive means no such curve, though single readings can be large or run the other way.

Test: Quantitative High-Throughput drug screen in 47 multiple myeloma cell lines against the NCATS MIPE library collection: RPMI8226_ATCC cell viability assay (AID 1919871); further: nearly all actives have a fitted effect of over 30% in size
Settings: RPMI8226 myeloma viability, CellTiter-Glo ATP luminescence, 48 h; series mostly up to 45.8 µM
Text: PI: Beverly A. Mock Ph.D.
Laboratory of Cancer Biology and Genetics,
Center for Cancer Research, National Cancer Institute,
National Institute of Health, Bethesda, Maryland
Drug resistance and disease progression are common in multiple myeloma (MM) patients, underscoring the need for new therapeutic combinations. […] We hypothesized that effective combinations would reduce MYC expression and enhance p16 activity. […] These preclinical data identify potentially useful drug combinations for evaluation in drug-resistant MM and reveal potential mechanisms of combined drug sensitivity.
Described herein is the primary MIPE qHTS used to cherrypick compounds. Validated compounds were then further tested for potential synergistic activiy.
[1] Peat TJ, Gaikwad SM, Dubois W, Gyabaah-Kessie N, Zhang S, Gorjifard S, Phyo Z, Andres M, Hughitt VK, Simpson RM, Miller MA, Girvin AT, Taylor A, Williams D, D'Antonio N, Zhang Y, Rajagopalan A, Flietner E, Wilson K, Zhang X, Shinn P, Klumpp-Thomas C, McKnight C, Itkin Z, Chen L, Kazandijian D, Zhang J, Michalowski AM, Simmons JK, Keats J, Thomas CJ, Mock BA. Drug combinations identified by high-throughput screening promote cell cycle transition and upregulate Smad pathways in myeloma. Cancer Lett. 2023 Aug 1;568:216284. doi: 10.1016/j.canlet.2023.216284. Epub 2023 Jun 24. PMID: 37356470; PMCID: PMC10408729.
SEQUENCE No. (e.g., 1, 2, 3, etc.); […] (e.g., Cells, Incubation, Reagent, etc.); VALUE and DESCRIPTION.
1; Cells; 5 uL; white, solid bottom 1536-well Greiner assay plate.
2; Compounds; 23 nL; Kalypsis pin tool (Wako USA) equipped with a 1536-well pin head to transfer to the assay plates.
3; Incubation; 48 hours; 37C incubation.
4; Reagent;5uL; CellTiter Glo (Promega).
5; Detector; 425V; Luminescence; Viewlux PerkinElmer.
NOTES (numbers refer to Sequence numbers above)
1. The cell-based screening methods employed in this study were like those previously published. Briefly, the corresponding myeloma cell lines were screened in 1,536-well plates with 500 cells, 5-uL per well for inhibition of cell viability (assessed by measuring ATP levels with CellTiterGlo).
2. NCATS MIPE 4.0 library of approved and investigational drugs were added using the Kalypsis pin tool. Wells treated with DMSO only for 100% viability and media only for 0% viability were used as controls.
3. The assay plates were covered and incubated for 48 hours in a 37C, 5% CO2 incubator with controlled humidity.
4. After 48 hours, CellTilter-GloTM luminescent substrate mix (Promega) reagent was added to the assay plate and plates we incubated for 5 min at room temperature.
5. Signal was measured as median relative luminescence units on a ViewLux (PerkinElmer) multiplate reader.
[1] Heske CM, Davis MI, Baumgart JT, Wilson K, Gormally MV, Chen L, Zhang X, Ceribelli M, Duveau DY, Guha R, Ferrer M, Arnaldez FI, Ji J, Tran HL, Zhang Y, Mendoza A, Helman LJ, Thomas CJ. Matrix Screen Identifies Synergistic Combination of PARP Inhibitors and Nicotinamide Phosphoribosyltransferase (NAMPT) Inhibitors in Ewing Sarcoma. Clin Cancer Res. 2017 Dec 1;23(23):7301-7311. doi: 10.1158/1078-0432.CCR-17-1121. Epub 2017 Sep 12. PMID: 28899971; PMCID: PMC6636827.
Potency means the concentration at half of the fitted maximal effect.

SMILES | Potency
CNC1[C@H](O)C(O[C@@H]2C(O)C(O[C@H]3O[C@H]([C@@H](C)NC)CC[C@H]3N)[C@@H](N)C[C@H]2N)OC[C@]1(C)O (stereo not given in full) | inactive
CCC(C)SSc1ncc[nH]1 (stereo not given) | 23.5 µM (active)
O=c1[nH]c(=O)n([C@H]2C[C@@H](O)[C@@H](CO)O2)cc1C(F)(F)F | 3.72 µM (active)
CCOC(=O)[C@@H](N)CCC(=O)N[C@@H](CSCc1ccccc1)C(=O)N[C@@H](C(=O)OCC)c1ccccc1 | inactive
OC[C@H]1O[C@@H](OCCc2ccc(O)cc2)[C@H](O)[C@@H](O)[C@H]1O | inactive
Cc1cc2c(cc1C1(c3ccc(C(=O)O)cn3)CC1)C(C)(C)CCC2(C)C | 0.0118 µM (active)
CCC[C@H](Nc1nc(-c2ccc(NC(=O)NCC)c(OC)c2)ncc1C)c1cccnc1 | 0.0264 µM (active)
O=C1C(CCC(O)c2ccc(F)cc2)C(c2ccc(O)cc2)N1c1ccc(F)cc1 (stereo not given) | inactive
NS(=O)(=O)c1ccc(Nc2nc(OCC3CCCCC3)c3[nH]cnc3n2)cc1 | inactive
N[C@@H](CC(=O)N1CCn2c(nnc2C(F)(F)F)C1)Cc1cc(F)c(F)cc1F | inactive
CCCCCCCCCCCCCCCC(=O)O[C@H]1[C@@H](O)[C@@H](O)[C@@H]([C@H](NC(=O)[C@@H]2C[C@@H](CCC)CN2C)[C@H](C)Cl)O[C@@H]1SC | 3.32 µM (active)
Cc1ccccc1-n1c(Cn2nc(-c3cccc(O)c3)c3c(N)ncnc32)nc2cccc(C)c2c1=O | 13.2 µM (active)
C[C@@H](O[C@H]1OCCN(Cc2n[nH]c(=O)[nH]2)[C@@H]1c1ccc(F)cc1)c1cc(C(F)(F)F)cc(C(F)(F)F)c1 | 23.5 µM (active)
N#CC1(c2cccc(C(=O)Nc3cc(Oc4ccc5nc(NC(=O)C6CC6)sc5n4)ccc3F)c2Cl)CC1 | 1.05 µM (active)
O=C(c1ccc(C(=O)N2CCC(N3CCCC3)CC2)c(Nc2ccccc2)c1)N1CCC(N2CCCC2)CC1 | inactive
CC(C)(CO)[C@@H](O)C(=O)NCCC(=O)O | inactive
O=C(O)Cc1cccc(OCCCN(Cc2cccc(C(F)(F)F)c2Cl)CC(c2ccccc2)c2ccccc2)c1 | 23.5 µM (active)
COc1ccc(Cn2ccc3ccc(C(=O)NO)cc32)cc1 | inactive
CCCCn1c(=O)n(Cc2ccccc2F)c(=O)c2[nH]c(Cc3ccc(NC(C)=O)cc3)nc21 | inactive
CN1CCC[C@H]1CCO[C@](C)(c1ccccc1)c1ccc(Cl)cc1 | inactive

SMILES | Potency
OC[C@H]1O[C@@H](Oc2ccc(O)cc2)[C@H](O)[C@@H](O)[C@H]1O | inactive
CC=C1C2C=C(C)CC1(N)c1ccc(=O)[nH]c1C2 (stereo not given) | inactive
C[C@@H](O)[C@H]1C(=O)N2C(C(=O)OCOC(=O)C(C)(C)C)=C(SC3CN(C4=NCCS4)C3)[C@H](C)[C@H]12 | inactive
NC(=O)c1ncn([C@@H]2O[C@H](CO)[C@@H](O)[C@@H]2O)n1 | inactive
CC[C@H](CC#N)OC(=O)N[C@@H](C)c1cccc(NC(=O)Nc2ccc(-c3cnco3)c(OC)c2)c1 | 2.64 µM (active)
COc1cc2c(cc1OC)[C@@H]1Cc3ccc(OC)c(OC)c3CN1CC2 | 18.7 µM (active)
COc1nccc(-c2c(-c3ccc(F)cc3)ncn2C2CCC(O)CC2)n1 (stereo not given) | 1.18 µM (active)
C[C@@H](NC(=O)c1ncnc(N)c1Cl)c1ncc(C(=O)Nc2cc(C(F)(F)F)c(Cl)cn2)s1 | 13.2 µM (active)
CNC(=O)c1cc(COc2nnc(Nc3ccc(Cl)cc3)c3ccoc23)ccn1 | 20.9 µM (active)
CN(C)c1ccc(-c2nc3ncc(Cl)c(N4CCN(CC(=O)Nc5nccs5)CC4)c3[nH]2)cc1 | 4.18 µM (active)
CN(C)CC[C@H](CSc1ccccc1)Nc1ccc(S(=O)(=O)NC(=O)c2ccc(N3CCN(Cc4ccccc4-c4ccc(Cl)cc4)CC3)cc2)cc1[N+](=O)[O-] | 4.18 µM (active)
COc1cc(Cl)cn2c(-c3cccc(NC4CNC4)n3)cnc12 | inactive
C[C@@H](N)c1ccc(C(=O)Nc2ccnc3[nH]ccc23)cc1 | inactive
CNC(=O)[C@H](CC1=CN=C2C=CCC=C12)NC(=O)[C@@H](CC(=O)NO)CC(C)C | inactive
CCC(=C(c1ccc(O)cc1)c1ccc(OCCNC)cc1)c1ccccc1 | 26.4 µM (active)
CC1=C[C@@H]2[C@@H]([C@@H](O)C[C@@]3(C)[C@H]2C[C@@H](C)[C@]3(O)C(=O)CO)[C@@]2(C)Cc3cnn(-c4ccccc4)c3C=C12 | 0.0264 µM (active)
Cc1cccc2c1CC[C@H](CN1CCC(c3c(Cl)cccc3Cl)CC1)C[C@@H]2O | 16.6 µM (active)
COc1cc(N2CCN(C)CC2)ccc1Nc1nc(N)c(C(=O)c2c(Cl)cccc2Cl)s1 | inactive
NC1(C(=O)N[C@@H](CCO)c2ccc(Cl)cc2)CCN(c2ncnc3[nH]ccc23)CC1 | 6.62 µM (active)
CCc1cccc(CC)c1NC(=O)N1Cc2[nH]nc(NC(=O)c3ccc(N4CCN(C)CC4)cc3)c2C1 | 18.7 µM (active)
